This passage reports Potency and outcome results from PubChem BioAssay (NCATS).

Values without a mark were called inactive. Inconclusive results are not listed. Calls of active or inactive are those of the source. Unless noted, calls follow the shape of the dose curve; as a rule, active = well fitted curve in the direction sought with a large enough effect; inconclusive = small, poorly fitted or top-dose-only effect, or another doubt; inactive = no such curve, though single readings can be large; an effect the other way counts as inactive or inconclusive.

Test [1] deals with Zika virus NS2B-NS3 protease (linked construct). Put plainly: Primary screen NINDS Rhodamine qHTS for Zika virus inhibitors (AID 1347160). Also: nearly all actives have a fitted effect of over 55% in size. Also: potency is read from the fitted curve at half-maximal effect. A digest of the protocol:
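Percent inhibition, normalized to uninhibited and enzyme-free controls, is fitted to a 4-parameter Hill equation. Fluorescence change comes from a 15-min cleavage of 1.5 microM bis-peptide Rhodamine110 substrate by 25 nM linked NS2B-NS3 at room temperature.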

Test [2] is described as follows: OV-KATE Cancer Cell Toxicity qHTS against the NCATS CANVASS Library (AID 1347345). Also: potency is read from the fitted curve at half-maximal effect. A digest of the protocol:
(§1)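 In this cytotoxicity screen, 1000 cells per well rested 4 hours, then received compound (11 concentrations) for a 72-hour incubation; an ATP-dependent luminescent signal (CellTiter-Glo) was the endpoint.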
In general terms: Quantitative high-throughput screening tests each substance at several concentrations.

The nature of test [3]: HPAF-II Cancer Cell Toxicity qHTS against the NCATS CANVASS Library (AID 1347346). Also: nearly all actives have a fitted effect of over 55% in size. Also: potency is read from the fitted curve at half-maximal effect. The method, boiled down: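 HPAF-II cells were seeded at 1000 cells/well, allowed to settle for 4 h at 37 degrees C, then exposed to compounds in an 11-point series for 72 h. Viability was read by CellTiter-Glo luminescence.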
The nature of test [4]: OV-SAHO Cancer Cell Toxicity qHTS against the NCATS CANVASS Library (AID 1347348). Also: nearly all actives have a fitted effect of over 55% in size. Also: potency is read from the fitted curve at half-maximal effect. A digest of the protocol:
as §1

Test [5] in a line: Panc-1005 Cancer Cell Toxicity qHTS against the NCATS CANVASS Library (AID 1347349). Also: nearly all actives have a fitted effect of over 60% in size. Also: potency is read from the fitted curve at half-maximal effect. The method, boiled down:
as §1

Test [6] can be described thus: COV-362 Cancer Cell Toxicity qHTS against the NCATS CANVASS Library (AID 1347352). Also: potency is read from the fitted curve at half-maximal effect. The method, boiled down:
(§2)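 Cells were seeded at 1000 per well and allowed to settle 4 hours at 37 degrees C before pin transfer of compounds as an 11-point series. Viability was read by CellTiter-Glo luminescence after 72 hours' exposure.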

Test [7] is described as follows: UWB1.289-WTBRCA1 Cancer Cell Toxicity qHTS against the NCATS CANVASS Library (AID 1347354). Also: potency is read from the fitted curve at half-maximal effect. The method, boiled down: as §2
The nature of test [8]: HEK293 24hr Apoptosis Induction qHTS against the NCATS CANVASS Library (AID 1347359). The method, boiled down: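 HEK293 cells (500/well, DMEM + 10% FBS) were exposed to compounds in an 11-point series for 24 hours at 37 degrees C, then caspase-3/7 activity was read by Caspase-Glo DEVD luciferase luminescence after 15 min.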
Test [9] in a line: HEK293 12hr Apoptosis Induction qHTS against the NCATS CANVASS Library (AID 1347361). The method, boiled down: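 Cells are seeded, dosed with an 11-point compound series and incubated 12 hours. Caspase-3/7 activity is detected by luminescent DEVD-substrate reagent after 15 minutes at room temperature.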
Test [10] deals with NAD(P)H diaphorase (Clostridium kluyveri). Description: Diaphorse counterscreen qHTS: Assay Interference Panel against the NCATS CANVASS Library (AID 1347362). A digest of the protocol:
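Clostridium kluyveri diaphorase in PBS with 0.01% Tween-20 was preincubated 15 min at room temperature in the dark with compounds (11-point series). Resorufin fluorescence (ex 525/20, em 598/25) was read 5 min after adding resazurin/NADH.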
A general note: A counterscreen serves to expose hits that act by an unwanted route or on another target.

Test [11] concerns the target Luciferin 4-monooxygenase (Photinus pyralis) (UniProt P08659). Description: Firefly luciferase counterscreen qHTS: Assay Interference Panel against the NCATS CANVASS Library (AID 1347363). Also: series mostly up to about 57 µM. A digest of the protocol:
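Purified P. pyralis luciferase was added to compounds (11-point series) preincubated 15 min at room temperature with substrate containing 0.013 mM D-luciferin and 0.013 mM ATP; luminescence was read after 5 min.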

Test [12] addresses Cytochrome P450 1A2 (Homo sapiens) (UniProt P05177). Description: p450-cyp1a2 (AID 410; calls by dose curve; also: potency is read from the fitted curve at half-maximal effect). The method, boiled down: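 Human CYP1A2 (20nM) demethylated Luciferin-ME at its Km (100uM) in 100mM KPO4. After 10 min compound preincubation, NADPH regeneration ran the reaction 60 min at room temperature. Luciferin was read by luminescence, normalized to 57 uM furafylline.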
Test [13] concerns the target Glucocorticoid receptor (Homo sapiens) (UniProt P04150). Description: GR-GFP Redistribution (AID 450;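 active = compounds whose dose series gives a full or clear partial fitted curve of increased nuclear translocation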; also: potency is read from the fitted curve at half-maximal effect). The note with it: U2OS GR-GFP nuclear translocation, laser cytometry, 2 h.
For test [14] the target is unchanged. Description: GR-EFC Redistribution (AID 451; calls by dose curve; also: potency is read from the fitted curve at half-maximal effect). The note with it: CHO-K1 GR-EFC translocation, beta-gal luminescence, 2 h. A digest of the protocol: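 CHO-K1 cells stably expressing nuclear-localized β-gal enzyme acceptor and GR fused C-terminally to the enzyme donor fragment; ligand-driven nuclear translocation restores β-gal by complementation. Compounds titrated up to 46 uM final, 2 h at 37 °C; luminescence read.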

Test [15] addresses Mitogen-activated protein kinase 10 (Mus musculus) (UniProt Q61831). Description: JNK3 AlphaScreen Assay (AID 530; active = well fitted curve in either direction with a large enough effect, not every such curve was filed as active;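 also: kinase came from lysate of stimulated human HepG2 cells; signal reports phosphorylation of biotinylated GST-cJun 1-79 at Ser73 with 10 µM ATP; series mostly up to about 57 µM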). The method, boiled down:
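JNK3 came from HepG2 lysates pre-activated with IL-1beta and TNF-alpha and phosphorylated biotinylated GST-cJun (1-79) at 10 uM ATP, pH 7.6, room temperature. Compounds were titrated. AlphaScreen signal used anti-phospho-cJun (Ser73) antibody.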

Test [16] has as its target Ubiquitin carboxyl-terminal hydrolase 1 (Homo sapiens) (UniProt O94782). Description: Inhibitors of USP1/UAF1: Pilot qHTS (AID 504865).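 Also: rhodamine fluorescence freed from ubiquitin-rhodamine substrate followed over time; top concentration of the series differs between compounds; nearly all actives have a fitted effect of over 35% in size.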 The method, boiled down: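 In 50mM HEPES pH 7.8 containing 0.5mM EDTA, 1mM TCEP, 0.1 mg/ml BSA and 0.01% Tween-20, 1nM USP1/UAF1 is exposed to compound for 15 min, then Ub-Rho (150nM final) is added and fluorescence is read over time.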

Test [17] addresses DNA dC->dU-editing enzyme APOBEC-3G (Homo sapiens) (UniProt Q9HC16). Put plainly: qHTS for inhibitors of Vif-A3G interactions: Validation (AID 588379). The method, boiled down: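 HeLa cells stably expressing Vif and A3G-eYFP, 700 cells/well, incubated overnight at 37 deg C, then exposed to compound overnight at 37 deg C. Inhibition of Vif-mediated degradation read as increased yellow fluorescence (Ex 488/Em 500-530) by laser-scanning cytometry.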

For test [18], the system named is Zika virus NS2B-NS3 protease. Put plainly: Primary screen GU AMC qHTS for Zika virus inhibitors (AID 1347154). Also: nearly all actives have a fitted effect of over 70% in size. A digest of the protocol: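 Unlinked Zika NS2B hydrophilic domain/NS3 protease domain noncovalent complex (25 nM final) in 10 mM Tris-HCl pH 8.0, 0.01% Tween 20, with AMC peptide substrate. Fluorescence (ex 340, em 450 nm) change over 15 min, room temperature; percent inhibition fitted to 4-parameter Hill equation.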

For test [19], the target named is 3',5'-cyclic-AMP phosphodiesterase 4B (Homo sapiens) (UniProt Q07343). Description: qHTS Assay for Inhibitors of PDE-IV (AID 607; active = well fitted activation curve with a large enough effect in the main read-out, with a control signal flat, not every such curve was filed as active). The method, boiled down:
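Live HEK293 cells with a modified cyclic nucleotide-gated (CNG) channel report intracellular cAMP via membrane-potential dye fluorescence (ex 535/em 590 nm). Endogenous PDE-IV was targeted. Compounds were tested at up to 22.9 uM final; RO 20-1724 100 uM served as control.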

Ubiquitin carboxyl-terminal hydrolase 1 (Homo sapiens), sequence (O94782 whole entry, looked up): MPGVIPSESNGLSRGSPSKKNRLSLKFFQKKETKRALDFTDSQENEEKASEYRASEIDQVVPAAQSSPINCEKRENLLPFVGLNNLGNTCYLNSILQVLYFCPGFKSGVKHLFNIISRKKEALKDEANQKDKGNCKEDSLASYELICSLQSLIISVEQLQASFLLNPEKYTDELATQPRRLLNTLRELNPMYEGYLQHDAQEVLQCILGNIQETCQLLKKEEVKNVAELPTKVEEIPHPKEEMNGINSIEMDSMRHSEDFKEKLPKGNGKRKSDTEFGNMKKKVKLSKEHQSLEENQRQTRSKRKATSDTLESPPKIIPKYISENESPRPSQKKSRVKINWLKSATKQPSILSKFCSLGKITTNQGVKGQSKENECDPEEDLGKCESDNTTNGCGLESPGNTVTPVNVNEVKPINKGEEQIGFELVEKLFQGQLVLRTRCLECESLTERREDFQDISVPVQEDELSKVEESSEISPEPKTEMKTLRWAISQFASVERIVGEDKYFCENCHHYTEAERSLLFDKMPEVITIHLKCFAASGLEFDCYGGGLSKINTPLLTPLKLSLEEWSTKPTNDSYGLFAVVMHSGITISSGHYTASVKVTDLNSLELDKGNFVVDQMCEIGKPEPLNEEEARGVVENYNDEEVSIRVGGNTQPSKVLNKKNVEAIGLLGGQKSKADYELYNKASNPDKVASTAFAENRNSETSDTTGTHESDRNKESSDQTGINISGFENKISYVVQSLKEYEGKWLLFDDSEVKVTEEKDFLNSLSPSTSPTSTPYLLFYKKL
Luciferin 4-monooxygenase (Photinus pyralis), sequence (P08659 whole entry, looked up): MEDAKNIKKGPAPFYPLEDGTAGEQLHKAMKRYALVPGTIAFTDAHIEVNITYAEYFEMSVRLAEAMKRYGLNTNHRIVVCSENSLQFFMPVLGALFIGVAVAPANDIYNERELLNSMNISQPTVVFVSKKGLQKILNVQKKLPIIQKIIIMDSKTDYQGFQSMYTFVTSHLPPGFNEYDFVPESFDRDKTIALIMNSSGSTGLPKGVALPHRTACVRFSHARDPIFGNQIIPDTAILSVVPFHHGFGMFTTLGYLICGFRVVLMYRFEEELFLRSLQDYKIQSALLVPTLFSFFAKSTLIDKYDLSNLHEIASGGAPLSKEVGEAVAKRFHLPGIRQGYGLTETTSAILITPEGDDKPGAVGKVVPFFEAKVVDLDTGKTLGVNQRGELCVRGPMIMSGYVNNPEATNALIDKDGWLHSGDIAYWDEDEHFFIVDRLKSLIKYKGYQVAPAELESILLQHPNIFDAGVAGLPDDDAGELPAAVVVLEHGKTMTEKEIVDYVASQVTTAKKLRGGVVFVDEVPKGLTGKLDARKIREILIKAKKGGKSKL
Glucocorticoid receptor (Homo sapiens), sequence (P04150 whole entry, looked up, the tested form may be a part): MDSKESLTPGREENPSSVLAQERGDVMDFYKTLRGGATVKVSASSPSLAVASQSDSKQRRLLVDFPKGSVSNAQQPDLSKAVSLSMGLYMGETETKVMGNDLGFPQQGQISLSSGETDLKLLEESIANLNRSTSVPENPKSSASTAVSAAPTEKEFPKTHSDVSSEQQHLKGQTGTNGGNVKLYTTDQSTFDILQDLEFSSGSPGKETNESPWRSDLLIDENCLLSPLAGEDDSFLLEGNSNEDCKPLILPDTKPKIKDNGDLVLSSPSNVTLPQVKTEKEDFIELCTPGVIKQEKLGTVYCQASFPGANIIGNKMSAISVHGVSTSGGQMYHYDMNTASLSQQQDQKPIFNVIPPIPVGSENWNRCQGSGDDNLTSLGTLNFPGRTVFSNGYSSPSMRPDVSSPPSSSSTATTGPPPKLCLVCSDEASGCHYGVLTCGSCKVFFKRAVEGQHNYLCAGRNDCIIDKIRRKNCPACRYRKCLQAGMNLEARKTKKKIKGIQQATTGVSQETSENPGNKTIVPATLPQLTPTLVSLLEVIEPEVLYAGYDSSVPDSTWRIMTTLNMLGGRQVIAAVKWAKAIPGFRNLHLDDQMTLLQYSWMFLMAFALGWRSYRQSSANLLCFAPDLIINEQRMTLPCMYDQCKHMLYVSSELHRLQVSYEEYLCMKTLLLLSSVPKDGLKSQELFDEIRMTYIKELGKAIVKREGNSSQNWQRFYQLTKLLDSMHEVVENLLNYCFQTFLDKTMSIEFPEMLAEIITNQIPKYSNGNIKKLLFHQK
Cytochrome P450 1A2 (Homo sapiens), sequence (P05177 whole entry, looked up): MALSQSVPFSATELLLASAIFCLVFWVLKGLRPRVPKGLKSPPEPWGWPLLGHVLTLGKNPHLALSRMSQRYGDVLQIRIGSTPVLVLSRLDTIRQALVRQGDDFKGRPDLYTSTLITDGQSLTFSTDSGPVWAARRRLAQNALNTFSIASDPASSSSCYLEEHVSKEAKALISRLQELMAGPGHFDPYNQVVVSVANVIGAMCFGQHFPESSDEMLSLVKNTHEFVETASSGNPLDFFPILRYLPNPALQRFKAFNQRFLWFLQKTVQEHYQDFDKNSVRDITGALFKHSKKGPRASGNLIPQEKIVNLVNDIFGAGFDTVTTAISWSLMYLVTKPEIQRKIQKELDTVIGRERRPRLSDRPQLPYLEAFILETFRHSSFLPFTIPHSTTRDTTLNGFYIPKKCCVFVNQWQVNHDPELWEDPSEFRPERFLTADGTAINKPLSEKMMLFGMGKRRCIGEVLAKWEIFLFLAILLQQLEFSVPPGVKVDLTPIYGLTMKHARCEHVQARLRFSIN
3',5'-cyclic-AMP phosphodiesterase 4B (Homo sapiens), sequence (Q07343 whole entry, looked up): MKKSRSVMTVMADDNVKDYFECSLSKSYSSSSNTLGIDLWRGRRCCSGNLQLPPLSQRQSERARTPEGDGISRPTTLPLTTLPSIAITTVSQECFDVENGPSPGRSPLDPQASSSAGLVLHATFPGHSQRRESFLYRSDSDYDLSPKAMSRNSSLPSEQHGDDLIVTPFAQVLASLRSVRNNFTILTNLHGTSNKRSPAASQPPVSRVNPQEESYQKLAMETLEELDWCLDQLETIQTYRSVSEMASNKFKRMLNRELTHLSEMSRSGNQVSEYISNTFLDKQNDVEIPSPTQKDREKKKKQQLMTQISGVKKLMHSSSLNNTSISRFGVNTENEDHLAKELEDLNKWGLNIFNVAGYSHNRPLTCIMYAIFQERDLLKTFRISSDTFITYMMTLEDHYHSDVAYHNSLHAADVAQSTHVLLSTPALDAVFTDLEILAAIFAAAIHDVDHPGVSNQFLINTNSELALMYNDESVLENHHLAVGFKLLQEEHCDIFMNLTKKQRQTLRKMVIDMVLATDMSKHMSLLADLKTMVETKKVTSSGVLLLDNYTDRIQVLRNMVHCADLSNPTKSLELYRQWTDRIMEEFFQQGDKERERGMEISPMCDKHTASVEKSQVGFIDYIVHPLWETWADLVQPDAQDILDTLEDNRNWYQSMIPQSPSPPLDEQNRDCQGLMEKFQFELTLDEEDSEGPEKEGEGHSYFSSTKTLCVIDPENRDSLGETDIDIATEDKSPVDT
DNA dC->dU-editing enzyme APOBEC-3G (Homo sapiens), sequence (Q9HC16 whole entry, looked up): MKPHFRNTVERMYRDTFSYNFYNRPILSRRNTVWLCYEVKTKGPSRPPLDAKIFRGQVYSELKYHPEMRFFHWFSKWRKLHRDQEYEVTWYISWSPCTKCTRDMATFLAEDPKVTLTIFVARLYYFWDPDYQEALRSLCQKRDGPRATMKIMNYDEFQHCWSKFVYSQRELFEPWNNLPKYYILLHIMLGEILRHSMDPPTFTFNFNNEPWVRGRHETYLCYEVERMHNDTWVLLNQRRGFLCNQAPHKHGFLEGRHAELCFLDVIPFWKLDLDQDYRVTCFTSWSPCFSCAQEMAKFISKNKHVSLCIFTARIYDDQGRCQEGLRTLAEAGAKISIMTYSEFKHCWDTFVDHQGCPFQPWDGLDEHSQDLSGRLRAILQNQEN

On to `CO[C@@H](/C=C/CC/C=C/C(=O)O)[C@@H](O)[C@H](C)/C=C(\C)[C@@H](O)[C@H](C)C(=O)CCCC1CC(=O)NC(=O)C1`, for which the Potency result in test [1], in [2], in test [3], in [4], in test [5] and in [6] was “inactive” each time. For the same molecule, the Potency entry in test [7], in test [8] and in [9] was “inactive” each time. Besides, the result in [10] and in test [11] was inactive.
On to `N[C@@H](Cn1ccc(=O)n(Cc2ccc(C(=O)O)cc2)c1=O)C(=O)O`, for which the Potency result in test [12], in test [16], in test [17] and in test [18] was “inactive” each time. The Potency in test [13] and in test [14] was > 46 µM each time. In addition, the molecule was called inactive in [15].
`CN(C(=O)Cc1ccc(Cl)c(Cl)c1)[C@H](CN1CCCC1)c1cccc(N=C=S)c1`: the Potency in [13] and in [14] was > 46 µM each time. Besides, the molecule was called inactive in test [15]. Moreover, the Potency entry in test [19] and in test [18] was “inactive” in each case.
Regarding `CCN1C[C@]2(COC)[C@H](O)C[C@H](OC)[C@]34C1C([C@H](OC)[C@H]23)[C@]1(OC(C)=O)C2[C@@H](OC(=O)c3ccccc3)C(O)(C[C@H]24)[C@@H](OC)[C@@H]1O`, the Potency entry in test [16] and in test [18] was “inactive” throughout.
`O=C(c1ccccc1O)c1[nH]c(Cl)c(Cl)c1-n1c(C(=O)c2ccccc2O)cc(Cl)c1Cl`: the Potency was 2.47 µM (active) in [1]; 5.94 µM (active) in test [2]; 1.33 µM (active) in [3]; 2.11 µM (active) in [4]; 2.11 µM (active) in test [5]; 2.11 µM (active) in test [6]. Moreover, the Potency in [7] was 13.3 µM (active). In addition, the Potency result in test [8] and in test [9] was “inactive” throughout. Also, the molecule was called inactive in test [10] and in [11].
On to `CO[C@H](c1ccccc1)[C@H]1NC(=O)C(C)NC(=O)C(C[C@@H](C)CO)N(C)C(=O)[C@@H](C(O)c2cn(C(C)(C)C3CO3)c3ccccc23)NC(=O)C(C(C)C=C(C)C)NC(=O)C(CC(C)C)N(C)C(=O)C(C(C)C)NC1=O` (stereo not given in full), for which the Potency in test [1] was 21.6 µM (active). Also, the Potency result in test [2], in [3], in test [4], in test [5], in test [6] and in test [7] was “inactive” throughout. The Potency result in test [8] and in test [9] was “inactive” each time. Besides, the result in test [10] and in [11] was inactive.
In the case of `CCC[C@H]1CC[C@H]2[C@H](C)CCC[C@H]2N1`, the Potency result in test [1], in test [2], in [3], in [4], in [5] and in [6] was “inactive” throughout. In addition, the Potency result in test [7], in [8] and in [9] was “inactive” each time. For the same molecule, the molecule was classed as inactive in [10] and in test [11].
With `NC(=NCc1ccc(Cl)cc1)SCCCc1cnc[nH]1`, the Potency in [14] is > 46 µM. The molecule was called inactive in [15]. In [18], the Potency result is “inactive”.
In the case of `O=C(O)c1ccccc1-c1c2cc(Br)c(=O)cc-2oc2[c]([Hg])c(O)c(Br)cc12`, the Potency is 15.8 µM (active) in [12] and > 20.6 µM in [14]. The Potency result in test [19] and in test [16] was “inactive” each time.
